Structures are written as SMILES. Results filed as inconclusive are left out. Unmarked numbers belong to inactive results. Calls of active or inactive are those of the source. Unless noted, calls come from the whole dose curve; as a rule, active = well fitted curve in the direction sought with a large enough effect in the repeat runs; inconclusive = weak or mixed curves; inactive = no such curve, though single readings can be large; an effect the other way counts as inactive or inconclusive.

The nature of assay [1]: qHTS assay to identify aromatase inhibitors - cell viability counter screen (AID 743084).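 Note: cells stimulated with testosterone during compound exposure; nearly all actives have a fitted effect of over 55% in size.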
Assay [2] addresses Aryl hydrocarbon receptor (Homo sapiens) (UniProt P35869). The assay is described as follows: qHTS assay to identify small molecule that activate the aryl hydrocarbon receptor (AhR) signaling pathway (AID 743085).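 For activation: HG2L7.5c1 human HepG2 liver cells with stably integrated DRE-driven firefly reporter; series mostly up to about 70 µM.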 Note: nearly all actives have a fitted effect of over 15% in size. Note: potency is the fitted concentration of half-maximal effect. Put shortly:
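HepG2 cells (HG2L7.5c1) stably carrying a firefly luciferase reporter driven by 20 dioxin responsive elements were exposed to compound for 24 h at 37C after a 5 h settling period; luminescence rise (ONE-Glo) indicated activation.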
A general note: In qHTS, concentration-response curves come from the screen itself.

The nature of assay [3]: qHTS assay to identify small molecule that activate the aryl hydrocarbon receptor (AhR) signaling pathway - cell viability counter screen (AID 743086).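 Note: HepG2 liver cells carrying the AhR DRE luciferase reporter; series mostly up to about 70 µM; nearly all actives have a fitted effect of over 45% in size.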 In short, it runs like this: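 HepG2-AhR-luc (HG2L7.5c1) cells, 4000/well, treated 24 h at 37 C with compound; viability measured as CellTiter-Fluor fluorescence after 30 min in the same wells as the luciferase read.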
Assay [4] concerns the target Peroxisome proliferator-activated receptor gamma (Homo sapiens) (UniProt P37231). The experiment in a line: qHTS assay to identify small molecule agonists of the peroxisome proliferator-activated receptor gamma (PPARg) signaling pathway (AID 743094; active = well fitted activation curve with a large enough effect in the signal ratio in the repeat runs, not every such curve was filed as active; the % refers to the signal ratio). In short, it runs like this:
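Fluorescence-based beta-lactamase readout in HEK293H PPARg UAS-bla cells after 17 h compound exposure (37C) and 1 h B/G FRET substrate incubation at room temperature.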

Assay [5] has the same target. The experiment in a line: qHTS assay to identify small molecule antagonists of the peroxisome proliferator-activated receptor gamma (PPARg) signaling pathway (AID 743191; calls by dose curve; note: series mostly up to about 63 µM; nearly all actives have a fitted effect of over 30% in size). In short, it runs like this:
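GeneBLAzer PPARg UAS-bla HEK293H cells, 5 h post-plating, exposed to compounds 17 h at 37C. LiveBLAzer B/G FRET substrate added for 1 h at room temperature; beta-lactamase reporter read by fluorescence intensity.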

Assay [6] can be described thus: qHTS assay to identify small molecule antagonists of the peroxisome proliferator-activated receptor gamma (PPARg) signaling pathway - cell viability counter screen (AID 743194). Note: nearly all actives have a fitted effect of over 55% in size. In short, it runs like this: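 Cytotoxicity counter screen in PPARg-bla HEK293H cells, same wells as reporter assay. Compounds plus 50 nM rosiglitazone (final) for 17 h at 37 C, then viability read by CellTiter-Glo luminescence.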

Assay [7] is described as follows: qHTS assay for small molecule agonists of the antioxidant response element (ARE) signaling pathway (AID 743202; active = well fitted activation curve with a large enough effect in the signal ratio in the repeat runs, not every such curve was filed as active; the % refers to the signal ratio). In short, it runs like this: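 HepG2 ARE-bla reporter line, 2,000 cells/well; 5 h preincubation 37 C/5% CO2; compound (DMSO) 16 h 37 C; B/G FRET substrate 2 h RT; fluorescence intensity.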
Assay [8] is described as follows: qHTS assay for small molecule agonists of the antioxidant response element (ARE) signaling pathway - cell viability counter screen (AID 743203; calls by dose curve; note: nearly all actives have a fitted effect of over 55% in size). Put shortly:
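Parallel cytotoxicity read-out for the ARE-bla screen: HepG2 reporter cells, 16 hrs with compounds, then CellTiter-Glo luminescence.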

Assay [9] is described as follows: qHTS assay for small molecule activators of the heat shock response signaling pathway - cell viability counter screen (AID 743209). Note: nearly all actives have a fitted effect of over 50% in size. Put shortly:
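To flag cytotoxic compounds, HSE-bla HeLa cells plated at 1500 cells/well were dosed for 5 h at 37 C, followed by the reporter FRET read and then CellTiter-Glo, with luminescence recorded 30 min after reagent addition.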

The nature of assay [10]: qHTS assay for small molecule activators of the heat shock response signaling pathway (AID 743210; active = well fitted activation curve with a large enough effect in the signal ratio in the repeat runs, with a control signal flat, not every such curve was filed as active; the % refers to the signal ratio; note: series mostly up to about 63 µM). Put shortly: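 Beta-lactamase reporter read-out: FRET substrate fluorescence after 2.5 h at RT, following 5 h compound treatment at 37 C of HeLa cells carrying HSE-driven bla reporter; quantitative HTS format.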
Assay [11] is described as follows: qHTS assay to identify small molecule agonists of the peroxisome proliferator-activated receptor delta (PPARd) signaling pathway - cell viability counter screen (AID 743211). Note: nearly all actives have a fitted effect of over 55% in size. Put shortly: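 PPARd-bla HEK293H cells (UAS-beta-lactamase reporter) were treated with compounds for 17 h at 37 C. Viability was then read in the same wells by CellTiter-Glo luminescence after 30 min at room temperature.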

Assay [12] addresses Peroxisome proliferator-activated receptor delta (Homo sapiens) (UniProt Q03181). The experiment in a line: qHTS assay to identify small molecule agonists of the peroxisome proliferator-activated receptor delta (PPARd) signaling pathway (AID 743212; calls by dose curve). In short, it runs like this: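 Read-out: beta-lactamase FRET fluorescence after 2 h room-temperature incubation with LiveBLAzer B/G substrate. Cells were HEK293H carrying a UAS-bla reporter for PPARd, treated at 37 C with DMSO-dissolved compounds.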

Assay [13] in a line: qHTS assay to identify small molecule antagonists of the peroxisome proliferator-activated receptor delta (PPARd) signaling pathway - cell viability counter screen (AID 743213). Note: nearly all actives have a fitted effect of over 50% in size. In short, it runs like this:
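HEK293H cells with the PPARd UAS-bla reporter, co-treated 17 h at 37 C with compounds and L165041 (300 nM final), were lysed with CellTiter-Glo. Luminescence indicated viable cell content.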

The target of assay [14] is Peroxisome proliferator-activated receptor delta (Homo sapiens) (UniProt Q03181). The experiment in a line: qHTS assay to identify small molecule antagonists of the peroxisome proliferator-activated receptor delta (PPARd) signaling pathway (AID 743215; active = well fitted inhibition curve with a large enough effect in the signal ratio in the repeat runs, not every such curve was filed as active; the % refers to the signal ratio;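 note: cells stimulated with agonist L165041 at 300 nM final during compound exposure; series mostly up to about 62 µM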). Put shortly:
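Screen format: qHTS, antagonist mode. HEK293H PPARd-bla cells received compound and 300 nM L165041 (final), 17 h, 37 C. Beta-lactamase detected via FRET substrate fluorescence, 2 h, room temperature.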

Assay [15] in a line: qHTS assay to identify small molecule antagonists of the farnesoid-X-receptor (FXR) signaling pathway - cell viability counter screen (AID 743221; active = well fitted cell-killing curve with a large enough effect in the repeat runs, not every such curve was filed as active; note: nearly all actives have a fitted effect of over 50% in size). In short, it runs like this: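 FXR-UAS-bla HEK 293T cells were treated with test compounds plus chenodeoxycholic acid (50 uM final) for 16 h at 37 C. Cell viability in the same wells was then read as CellTiter-Glo luminescence after 30 min at room temperature.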

For assay [16], the target named is Vitamin D3 receptor (Homo sapiens) (UniProt P11473). The assay is described as follows: qHTS assay to identify small molecule agonists of the vitamin D receptor (VDR) signaling pathway (AID 743222; calls by dose curve). In short, it runs like this:
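Using LiveBLAzer B/G FRET detection, agonism was scored in VDR-bla cells exposed overnight (16 h, 37C) to DMSO-dissolved compounds; substrate incubation was 2 h at room temperature.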

The target is the same in assay [17]. The experiment in a line: qHTS assay to identify small molecule antagonists of the vitamin D receptor (VDR) signaling pathway (AID 743223; active = well fitted inhibition curve with a large enough effect in the signal ratio in the repeat runs, not every such curve was filed as active; the % refers to the signal ratio). Put shortly: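 VDR-bla cells were plated, incubated 4 h at 37C, then given compound and 1alpha,25-dihydroxyvitamin D3 (3 nM final). After 16 h at 37C, LiveBLAzer B/G FRET substrate was added for 2 h at room temperature and fluorescence read.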

Assay [18] in a line: qHTS assay to identify small molecule agonists of the farnesoid-X-receptor (FXR) signaling pathway - cell viability counter screen (AID 743218). Note: nearly all actives have a fitted effect of over 45% in size. Put shortly:
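Same-well cytotoxicity check on FXR-UAS-bla HEK 293T cells: 5 h attachment, 16 h compound at 37 C, CellTiter-Glo luminescence read at room temperature after 30 min.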

Assay [19] addresses Bile acid receptor (Homo sapiens) (UniProt Q96RI1). The assay is described as follows: qHTS assay to identify small molecule agonists of the farnesoid-X-receptor (FXR) signaling pathway (AID 743220; active = well fitted activation curve with a large enough effect in the signal ratio in the repeat runs, not every such curve was filed as active; the % refers to the signal ratio). Put shortly:
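FXR-UAS-bla HEK 293T cells carrying a UAS-driven beta-lactamase reporter were plated for 5 h at 37C/5% CO2, then exposed to DMSO-dissolved Tox21 10K compounds for 16 h at 37C. A LiveBLAzer B/G FRET substrate was loaded for 2 h at room temperature before fluorescence reading.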

Assay [20] has the same target. The experiment in a line: qHTS assay to identify small molecule antagonists of the farnesoid-X-receptor (FXR) signaling pathway (AID 743217; active = well fitted inhibition curve with a large enough effect in the signal ratio in the repeat runs, not every such curve was filed as active; the % refers to the signal ratio). Put shortly:
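Quantitative HTS, beta-lactamase reporter format: FXR-UAS-bla HEK 293T cells co-treated 16 h at 37 °C with compounds and 50 uM final chenodeoxycholic acid, then read by B/G FRET fluorescence.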
% is set by controls: 0 for no effect and ±100 for the full control effect.

Chain of Aryl hydrocarbon receptor (Homo sapiens) (P35869 whole entry, looked up): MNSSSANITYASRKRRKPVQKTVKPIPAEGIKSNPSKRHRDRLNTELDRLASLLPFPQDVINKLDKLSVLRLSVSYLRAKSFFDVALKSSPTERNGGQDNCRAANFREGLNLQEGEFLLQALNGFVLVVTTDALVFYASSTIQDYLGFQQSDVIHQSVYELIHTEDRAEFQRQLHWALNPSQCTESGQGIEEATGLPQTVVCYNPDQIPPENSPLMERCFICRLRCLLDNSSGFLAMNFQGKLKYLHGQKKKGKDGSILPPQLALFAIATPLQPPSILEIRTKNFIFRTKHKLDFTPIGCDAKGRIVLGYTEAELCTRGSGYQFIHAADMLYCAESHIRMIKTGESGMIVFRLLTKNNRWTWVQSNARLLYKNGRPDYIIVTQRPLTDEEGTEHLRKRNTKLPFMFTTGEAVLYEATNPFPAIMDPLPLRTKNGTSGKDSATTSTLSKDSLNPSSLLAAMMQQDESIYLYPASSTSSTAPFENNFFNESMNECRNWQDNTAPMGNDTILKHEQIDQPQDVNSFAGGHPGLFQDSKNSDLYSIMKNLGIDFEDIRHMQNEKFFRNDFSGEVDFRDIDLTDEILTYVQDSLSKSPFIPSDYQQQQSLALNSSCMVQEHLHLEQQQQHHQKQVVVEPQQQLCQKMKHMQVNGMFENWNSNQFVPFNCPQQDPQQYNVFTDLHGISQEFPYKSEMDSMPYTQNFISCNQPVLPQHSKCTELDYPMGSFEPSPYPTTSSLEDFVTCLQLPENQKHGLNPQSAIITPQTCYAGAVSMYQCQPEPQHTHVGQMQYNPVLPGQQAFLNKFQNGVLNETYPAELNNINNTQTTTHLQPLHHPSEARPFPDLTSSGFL
Chain of Vitamin D3 receptor (Homo sapiens) (P11473 whole entry, looked up): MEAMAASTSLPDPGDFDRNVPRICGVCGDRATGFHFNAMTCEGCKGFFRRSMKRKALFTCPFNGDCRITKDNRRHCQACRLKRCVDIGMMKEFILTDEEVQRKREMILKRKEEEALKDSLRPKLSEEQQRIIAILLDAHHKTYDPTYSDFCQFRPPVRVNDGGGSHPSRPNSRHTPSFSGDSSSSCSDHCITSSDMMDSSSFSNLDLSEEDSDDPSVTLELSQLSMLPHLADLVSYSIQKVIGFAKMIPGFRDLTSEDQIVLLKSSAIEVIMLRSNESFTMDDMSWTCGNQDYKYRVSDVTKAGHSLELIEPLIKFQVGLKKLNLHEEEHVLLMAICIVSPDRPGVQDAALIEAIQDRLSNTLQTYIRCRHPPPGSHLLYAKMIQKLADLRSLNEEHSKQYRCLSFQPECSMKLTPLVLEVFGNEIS
Chain of Peroxisome proliferator-activated receptor gamma (Homo sapiens) (P37231 whole entry, looked up): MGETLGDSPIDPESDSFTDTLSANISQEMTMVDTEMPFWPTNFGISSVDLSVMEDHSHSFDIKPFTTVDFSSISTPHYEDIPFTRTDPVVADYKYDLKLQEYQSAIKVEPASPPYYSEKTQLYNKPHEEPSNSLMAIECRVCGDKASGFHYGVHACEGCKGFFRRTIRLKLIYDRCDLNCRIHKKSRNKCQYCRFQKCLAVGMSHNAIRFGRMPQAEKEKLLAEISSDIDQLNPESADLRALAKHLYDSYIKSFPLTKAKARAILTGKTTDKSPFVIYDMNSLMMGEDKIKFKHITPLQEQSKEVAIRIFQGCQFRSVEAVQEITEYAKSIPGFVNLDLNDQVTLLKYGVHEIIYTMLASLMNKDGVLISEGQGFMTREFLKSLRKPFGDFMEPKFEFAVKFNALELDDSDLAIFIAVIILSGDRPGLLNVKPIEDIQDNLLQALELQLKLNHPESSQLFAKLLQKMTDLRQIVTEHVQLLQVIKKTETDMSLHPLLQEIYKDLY
Chain of Peroxisome proliferator-activated receptor delta (Homo sapiens) (Q03181 whole entry, looked up): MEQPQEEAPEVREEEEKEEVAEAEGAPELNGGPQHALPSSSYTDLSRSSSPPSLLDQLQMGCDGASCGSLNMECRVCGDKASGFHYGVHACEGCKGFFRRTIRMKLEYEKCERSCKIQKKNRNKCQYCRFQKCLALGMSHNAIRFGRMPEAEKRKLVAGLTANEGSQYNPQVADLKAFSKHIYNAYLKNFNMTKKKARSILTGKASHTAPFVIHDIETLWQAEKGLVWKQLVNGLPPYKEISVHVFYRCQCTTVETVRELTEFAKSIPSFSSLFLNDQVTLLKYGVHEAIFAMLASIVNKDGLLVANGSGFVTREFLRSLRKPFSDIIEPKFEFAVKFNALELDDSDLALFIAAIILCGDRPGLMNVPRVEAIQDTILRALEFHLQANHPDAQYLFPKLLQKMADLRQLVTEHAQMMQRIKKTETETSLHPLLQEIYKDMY
Chain of Bile acid receptor (Homo sapiens) (Q96RI1 whole entry, looked up): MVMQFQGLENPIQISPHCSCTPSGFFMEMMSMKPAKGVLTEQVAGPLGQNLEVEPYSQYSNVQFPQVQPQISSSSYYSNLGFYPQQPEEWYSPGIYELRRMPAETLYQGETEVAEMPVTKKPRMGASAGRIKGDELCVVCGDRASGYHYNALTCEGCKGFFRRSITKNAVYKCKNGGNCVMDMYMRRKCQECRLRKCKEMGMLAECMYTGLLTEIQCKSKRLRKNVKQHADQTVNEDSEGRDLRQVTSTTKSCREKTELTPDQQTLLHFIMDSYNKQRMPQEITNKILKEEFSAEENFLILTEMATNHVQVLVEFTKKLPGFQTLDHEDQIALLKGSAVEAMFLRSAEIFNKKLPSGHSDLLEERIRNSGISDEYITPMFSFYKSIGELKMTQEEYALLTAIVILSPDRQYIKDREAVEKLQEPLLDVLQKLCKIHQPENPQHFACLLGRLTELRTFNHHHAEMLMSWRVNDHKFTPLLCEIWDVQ

On to `CC(C)(O)Cc1ccccc1`, for which the Potency result in assay [1], in assay [2], in assay [3], in [6], in assay [7] and in assay [11] was “inactive” in each case. Moreover, the Potency result in [13] and in [15] was “inactive” throughout. Further, the outcome in [4], in assay [5], in [8], in assay [9], in assay [10] and in assay [12] was inactive. Further, the result in [14] and in [16] was inactive.

For the compound `CC(C=O)Cc1ccc(C(C)C)cc1` (centres undefined), the Potency entry in [1], in assay [2], in [3], in assay [6], in assay [7] and in assay [11] was “inactive” throughout. For the same compound, the Potency result in assay [13] and in assay [15] was “inactive” each time. Also, the compound was called inactive in assay [4], in [5], in assay [8], in [10], in assay [14] and in assay [16]. Besides, in assay [17], the compound was classed as inactive.

With `CCCCc1ccc(N)cc1`, the Potency entry in assay [1], in assay [2], in [3], in assay [7], in assay [11] and in assay [13] was “inactive” throughout. The call in assay [4], in assay [5], in assay [8], in assay [9], in assay [10] and in [18] was inactive. Also, the call in assay [16] and in assay [17] was inactive.

Consider `OCC(CO)(CO)COCC(CO)(CO)CO`, for which the Potency result in [1], in [2], in assay [3], in [6], in assay [7] and in assay [11] was “inactive” each time. Besides, the Potency entry in assay [13] and in [15] was “inactive” each time. Also, the outcome in [4], in assay [5], in [8], in assay [9], in [10] and in assay [18] was inactive. Besides, the compound was called inactive in [19], in assay [16] and in assay [17].

As for `NCC[C@H](O)C(=O)N[C@@H]1C[C@H](N)[C@@H](O[C@H]2O[C@H](CN)[C@@H](O)[C@H](O)[C@H]2O)[C@H](O)[C@H]1O[C@H]1O[C@H](CO)[C@@H](O)[C@H](N)[C@H]1O`, the Potency result in [1], in [2] and in assay [3] was “inactive” in each case. Moreover, in assay [4], the compound was classed as inactive. For the same compound, the ratio activity, negative = inhibition in assay [5] is 0.895% [at 0.55 µM]; in [14], 4.4% [at 0.575 µM]. The activity change, negative = cytotoxicity in assay [6] is 0.328% [at 0.55 µM]; in [9], -14.9% [at 0.55 µM]; in assay [11], 6.61% [at 0.55 µM]; in assay [15], 9.05% [at 0.55 µM]. Besides, the activation in assay [7] was 2.58% [at 0.756 µM]; in assay [10], 0.848% [at 0.55 µM]; in [12], 0% [at 0.55 µM]. Also, the viability change, negative = cytotoxic is -0.425% [at 0.756 µM] in assay [8] and -2.06% [at 0.575 µM] in assay [13].

Consider `COc1ccc(N=[N+]([O-])c2ccc(OC)cc2)cc1`, for which the Potency result in [1], in assay [3], in [6], in assay [11], in assay [13] and in assay [15] was “inactive” throughout. Besides, the Potency in [2] is 9.59 µM (active). In addition, the call in assay [4], in [5], in [8], in assay [10], in [12] and in assay [16] was inactive. In addition, in [17], the outcome was inactive.

`COc1nc(C)nc(N)n1`: the Potency entry in assay [1], in assay [2], in assay [3], in [7], in [11] and in assay [13] was “inactive” in each case. Besides, the Potency result in assay [15] was “inactive”. For the same compound, the compound was classed as inactive in assay [4], in assay [5], in assay [8], in assay [9], in assay [10] and in assay [14]. In addition, the outcome in [18] and in assay [16] was inactive.

As for `C1COCCO1`, the Potency entry in assay [1], in assay [2], in [3], in assay [6], in assay [11] and in assay [13] was “inactive” throughout. In [15], the Potency entry was “inactive”. Also, the result in assay [4], in assay [5], in assay [8], in assay [9], in assay [10] and in [12] was inactive. Further, the compound was classed as inactive in assay [14], in [20], in assay [18], in assay [16] and in [17].

The record behind these values is PubChem BioAssay (Tox21).
